Sampled rows, rich in hits. Any-hit rate of the full collection: about 10%.
NPR1 antag: human Npr1 receptor antagonism | 76,000 compounds, 1.6% hits | HEK293 hNpr1 GloSensor cGMP, ANP-stimulated luminescence | Potency, µM (titrated, usually from 46.3 µM), without a hit: at the highest dose activity change, negative = inhibition, usual class: inhibitors | AID 1347048 | P16066; calls by dose curve; also: nearly all actives have a fitted effect of over 60% in size
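HEK293 cells stably expressing human Npr1 and cGMP GloSensor pGS-40F, loaded 2 h with 2% GloSensor reagent, given compound 30 min at room temperature. Luminescence read before and 20 min after 0.1 nM hNppA.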
HEK293 tox: HEK 293 cell cytotoxicity | HEK 293 viability, ATP luminescence (CellTiter-Glo), 48-72 h | Potency, µM (titrated, usually from 115 µM), inactives show at the top dose activity change, negative = cytotoxicity, actives largely listed as inhibitors | 94,000 compounds, 6.6% hits | AID 1345083; also: nearly all actives have a fitted effect of over 60% in size
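Read-out: CellTiter-Glo ATP luminescence. Cells: HEK 293, 250 cells/well. Exposure: 48 or 72 hr, 37 degree Celsius.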
Luciferase inh: Photinus pyralis luciferase inhibition. Potency, µM (top dose mostly 115 µM), usual class: inhibitors. 76,000 compounds, 2.5% hits. purified P. pyralis luciferase, luminescence, biochemical. AID 1347043. P08659; also: nearly all actives have a fitted effect of over 65% in size
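Luminescence read by CCD imaging after purified firefly luciferase (10nM final) was added to substrate buffer holding 10uM D-luciferin and 10uM ATP, pH 7.5, pre-dosed with compound.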
3T3 cytotox: cytotoxic compounds in NIH 3T3 cells; NIH 3T3 viability, CellTiter-Glo ATP luminescence, 48-72 h; Potency, µM (highest dose often 96.7 µM), for inactives: at the highest dose activity change, negative = cytotoxicity, hits mostly inhibitors; 94,000 compounds, 4.3% hits; AID 1345082; also: nearly all actives have a fitted effect of over 55% in size
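ATP-dependent luminescence (CellTiter-Glo) served as the viability signal for NIH 3T3 cells treated with compound for 48 or 72 hr at 37 °C.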
GPT2 inh: GPT2 alanine aminotransferase inhibition. Q8TD30. Recombinant GPT2, coupled pyruvate oxidase/HRP Amplex Red fluorescence. Potency, µM (doses to about 57.7 µM), without a hit: at the highest dose activity change, negative = inhibition, usual class: inhibitors. 100,000 compounds, 0.25% hits; also: nearly all actives have a fitted effect of over 60% in size
Target sequence (Q8TD30 whole entry, looked up): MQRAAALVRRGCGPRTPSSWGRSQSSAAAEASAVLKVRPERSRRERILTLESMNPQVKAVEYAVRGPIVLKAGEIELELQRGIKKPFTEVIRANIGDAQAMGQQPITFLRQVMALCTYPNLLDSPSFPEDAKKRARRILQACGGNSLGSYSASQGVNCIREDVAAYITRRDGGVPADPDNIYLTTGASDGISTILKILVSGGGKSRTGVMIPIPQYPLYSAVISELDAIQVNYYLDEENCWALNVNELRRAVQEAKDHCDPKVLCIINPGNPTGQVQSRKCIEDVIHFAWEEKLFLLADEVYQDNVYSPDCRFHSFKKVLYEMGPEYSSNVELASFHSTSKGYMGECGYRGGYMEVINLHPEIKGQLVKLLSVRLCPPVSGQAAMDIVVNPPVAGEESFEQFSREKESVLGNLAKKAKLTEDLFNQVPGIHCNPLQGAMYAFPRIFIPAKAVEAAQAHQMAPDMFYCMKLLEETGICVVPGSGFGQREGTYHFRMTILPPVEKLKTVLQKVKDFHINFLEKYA
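Fluorescence read-out: pyruvate from GPT2 turnover coupled to pyruvate oxidase, HRP and Amplex Red (0.2mM ThPP, 0.2U/mL PO and HRP, 50uM Amplex final). Substrates 250uM a-KG, 2mM L-alanine; enzyme 10ng/uL; 30 min RT.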
Starred values were filed as active, the others as inactive; i = inactive; ? = inconclusive; / = no result shown; ! = not confirmed by another sample; [ ] = remark or other dose. Unless noted, calls follow the shape of the dose curve; as a rule, active = well fitted curve in the direction sought with a large enough effect; inconclusive = small, poorly fitted or top-dose-only effect, or another doubt; inactive = no such curve, though single readings can be large; an effect the other way counts as inactive or inconclusive. % is scaled to controls: 0 for no effect and ±100 for the full control effect; potency is read from the fitted curve at half-maximal effect.

SMILES	NPR1 antag	HEK293 tox	Luciferase inh	3T3 cytotox	GPT2 inh
CC(C)Cn1c(CNC(=O)OC(C)(C)C)nc2cccnc21	4.8%[70.6 µM]	?	i	44.7µM*!	1.6%
CC(C)C[C@@H]1N[C@H](C(=O)NCc2ccc(F)cc2)Cc2c[nH]c3cccc1c23	-15.7%[70.6 µM]	28.2µM*	i	39.8µM*	-13.7%[88.5 µM]
Cc1cc(-c2nccc3c(=O)cc(N(C)c4ccccc4)oc23)ccn1	-1.4%[70.6 µM]	?	i	10µM*	1.9%[88.5 µM]
CC(C)CNc1ccc2c(n1)C(C)(C(=O)Nc1cccnc1)CN(Cc1ccccc1)C2 (centres undefined)	-17.3%[70.6 µM]	50.1µM*	i	28.2µM*	i
CC(C)CCNC(=O)c1cnc2n1CCN(Cc1ccc(C(C)C)cc1)CC2	?	56.2µM*	i	?	i
Cc1nn(CCC#N)c(C)c1[C@@H]1C=C[C@@H](NC(=O)Nc2ccccc2)C1	2.8%[70.6 µM]	-3.4%[172 µM]	?	?	i
CC(C)N[C@H]1C[C@@H](Cc2cc(CC3CCCCC3)on2)C1(C)C	8.0%[70.6 µM]	31.6µM*	i	44.7µM*	i
C#CCN(C)Cc1nc(C2(O)CCN(C(C)=O)CC2)cs1	5.3%[70.6 µM]	-1.6%[172 µM]	i	-1.8%[174 µM]	-2.5%[88.5 µM]
COCCN1CCC2(CCC1=O)CCN(C(=O)c1sccc1C)CC2	/	-9.5%	/	-32.2%	?
NCc1ccc(-c2cc(C(F)(F)F)ccc2Cl)cc1	/	28.2µM*	/	25.1µM*	i
CN1CC(=O)N(C2CCCCC2)Cc2c1ncnc2N1CCN(c2ncccn2)CC1	/	44.7µM*	/	44.7µM*	i
O=C(c1ccc2c(c1)OCO2)N1CCN(c2cc(-c3ccc(F)cc3)[nH]n2)CC1	?	?	i	14.1µM*	0.1%
COCC(=O)NC1CCN(c2nccc(Nc3ccc(C)cc3)n2)CC1	/	?	/	35.5µM*	i
Cc1cnc(CC2CCN(S(=O)(=O)c3ccc(C#N)cc3)C2)n1C1CC1 (centres undefined)	3.7%	?	i	-17.9%	-10.6%
C/C1=C\CCC2=C[C@@H](OC2=O)c2c(C)coc2C1	/	/	/	/	i
COc1ccc(F)cc1-c1ncc2c(n1)OCCN(c1cccc(C(F)(F)F)c1)C2=O	-10.9%[70.6 µM]	?	i	35.5µM*	0.1%[88.5 µM]
FC(F)(F)Oc1ccccc1Cn1ccnc1-c1cc2n(n1)CCNC2	-0.8%	?	i	?	-9.6%
Cn1nccc1CN1CCC2(C1)C(=O)N(c1ccccc1)c1ccccc12 (centres undefined)	/	?	/	?	-1.5%
Cc1ccc(-c2ncc3c(n2)OCCN(c2ccccc2)C3=O)cc1F	7.08µM*	?	?	?	i
COc1cccc(CN2CCC(C(=O)Nc3ccccc3-c3cccc(OC)c3)CC2)c1	?	22.4µM*	i	?	-10.1%
COCC(=O)NC[C@H]1CCN(Cc2ccc(Br)o2)C[C@H]1N(C)C	10.2%	-4.3%	i	-13.4%	i
O=C1N(C2CCCCC2)C[C@H]2CN(S(=O)(=O)c3ccc(F)cc3)CCN12	-1.8%[70.6 µM]	?	i	35.5µM*	1.0%[88.5 µM]
Oc1ccccc1-c1cc(C2=CCOCC2)c2cncn2c1	-2.0%[70.6 µM]	100µM*	i	63.1µM*	-1.5%[88.5 µM]
Cn1ncc2c(C(=O)N3CCC(c4ccccc4)CC3)cc(-c3ccccc3C(F)(F)F)nc21	/	44.7µM*	/	28.2µM*	/
COCc1nc(C2CC(N)C2)cc(N(C)Cc2sccc2C)n1 (centres undefined)	-17.2%	?	i	-17.4%	?
SMILES	NPR1 antag	HEK293 tox	Luciferase inh	3T3 cytotox	GPT2 inh
CCCNC(=O)c1cccc2c1CCN2S(=O)(=O)c1ccccc1F	-24.9%	?	i	-18.6%	-12.7%
CCN1CCCCC1C(=O)N1CCC2(CC1)Nc1ccccc1NC2=O (centres undefined)	-3.4%	-7.2%	i	-25.1%	-6.0%
CC(=O)OC12CC(C)C(OC(=O)c3ccccc3)C1/C=C(/C)C(OC(=O)c1ccccc1)CC(=O)C(C)(C)/C=C/C(C)C2=O (centres undefined)	/	/	/	/	i
CN(Cc1ccccc1)C(=O)c1c(OCC2CC2)cc(=O)n2c1CCOCC2	2.3%	i	i	3.8%	i
CCn1nccc1C(=O)N1CC(Oc2cccc(-c3nc(C)no3)c2)C1	-2.8%	?	i	-27.6%	i
COc1ccc(-c2noc(-c3nc(C)no3)n2)cc1	3.6%	-2.3%	i	3.2%	i
Cc1ccc(NC(=O)Nc2ccccc2)c(=O)n1CC(=O)NC1CCCCC1	-0.3%	-9.0%	i	-10.2%	i
CC(Cc1ccc2c(c1)OCO2)CN1CCC(CO)(CN2CCCC2)CC1 (centres undefined)	-10.8%	?	i	39.8µM*	0.4%
CSCCC(=O)N1CCCC(CCc2ccccc2F)C1 (centres undefined)	-3.9%	?	i	39.8µM*	i
CCn1ccnc1CN(C)Cc1cn(C)nc1-c1ccc(Oc2ccccc2)cc1	-7.6%	39.8µM*	i	?	-17.9%
O=C(c1ccc(F)cc1)N1CC(Oc2cccc(-c3nc(-c4ccccc4)no3)c2)C1	6.2%	?	?	?	-6.4%
COc1ccc(C(=O)N2CCn3c(nnc3C3CC3)C2)cc1	-0.3%[70.6 µM]	i	i	-3.3%[138 µM]	-4.9%[88.5 µM]
COc1cccc(CCNC(=O)c2c(C)noc2-c2cc(OC)cc(OC)c2)c1	-15.0%	?	i	?	-4.1%
CCOc1cc(-c2noc(-c3ncn4c3COC(c3ccc(F)cc3)C4)n2)ccc1OC (centres undefined)	-2.1%	22.4µM*	i	25.1µM*	2.5%
CNC(=O)N1CCC(C2CCN(C(=O)CCCc3ccccc3)C2)CC1 (centres undefined)	-20.8%	-0.3%	25.1µM*	-9.0%	-18.0%
Cc1cn2nc(C(=O)NCc3ccccn3)cc2c(=O)[nH]1	18.1%	-6.0%	i	-16.2%	i
O=C(c1ccco1)N1CCC(n2cc(-c3nc(-c4ccccc4)no3)nn2)C1 (centres undefined)	-27.1%	?	35.5µM*	?	0.8%
CN(C)C(=O)CCC(=O)N1CCN(Cc2ccccc2)CC(O)C1 (centres undefined)	4.4%	-5.3%	i	-5.8%	4.5%
CN1Cc2ccc(NCc3ccccc3)nc2C(C)(C(=O)NCc2cccs2)C1 (centres undefined)	-19.4%[70.6 µM]	?	i	79.4µM*	-0.8%[88.5 µM]
N#Cc1cccnc1-c1ccc(C(=O)N2CCC(N[S+](=O)([O-])c3cccc(C(F)(F)F)c3)CC2)cc1	/	?	/	?	-18.2%
CCN1c2cc(C(=O)Nc3cccc(F)c3)ccc2C(=O)N2CCCCCC21 (centres undefined)	-2.0%	?	i	?	i
